# Reference: PubChem BioAssay (NCI)
# The panel holds about 83,000 compounds, 20% with a hit somewhere; the sample as a whole holds those more often.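 Treatment: one concentration, 48 hours, 96-well format. Scoring: percent growth, with anything below 10 considered active.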 Values without a mark were called inactive. Calls of active or inactive are those of the source.
# Tested on: MOLT-4 leukemia
# Assay: NCI-60 one-dose screen, 48 h (100 = growth as untreated, 0 = no growth, -100 = all killed)
# Settings: 10 µM unless noted
# Experimental: Growth inhibition of the MOLT-4 human tumor cell line is measured as a screen for anti-cancer activity. Cells are grown in 96 well plates and exposed to the test compound for 48 hours. Compounds are tested at a single concentration, which is 10^-5 M for most compounds. The reported endpoint is percent growth (GI% or GIPRCNT), where numbers from 0 - 100% represent growth inhibition, and numbers from -100% - 0 represent cell death. For example, a value of 40 represents 60% growth inhibition. A value of 0 means no net growth occurred over the course of the experiment. A value of -40 indicates 40% of cells at the beginning of the experiment died by the end of the experiment. A value of -100 means all cells are dead at the end of the experiment.
# NCI-60 Human Tumor Cell Lines Screen was performed using the standard one-dose NCI protocol, which is described in more detail at https://dtp.cancer.gov/discovery_development/nci-60/default.htm.
# Compounds with GIPRCNT values below 10 were considered active. Activity score was based on GIPRCNT using the following formula: […]
# Score is 0 for GIPRCNT values of 100 or above, 50 for GIPRCNT values of 0, and 100 for GIPRCNT values of -100.
row,Compound,growth
1,COc1ccc(/C=C/C(=O)c2ccc(Nc3ccnc4cc(Cl)ccc34)cc2)cc1,22.9%
2,COc1cc2c(c(OC)c1OC)CCC(c1cccc(C(=O)Nc3ccc(C#N)cc3)c1)O2 (stereo not given),-14.4% (active)
3,COc1cc2c(cc1OCCCN1CCN(CCCOc3cc4c(cc3OC)C(=O)N3CCC[C@H]3C=N4)CC1)C=CC(C)(C)O2,-12.8% (active)
4,O=C1NC(=O)C(Cc2ccc(OCc3ccc(-c4ccc(Cl)cc4Cl)cc3)cc2)S1 (stereo not given),17%
5,N#Cc1ccc(O)c(C2=NCC(c3cccc(Oc4ccccc4)c3)O2)c1 (stereo not given),-0.248% (active)
6,C/C(=N\O)c1ccc(Cl)cc1,86.3%
7,CC(=O)N1N=C(c2ccc(Nc3nc(Nc4ccccc4)nc(Nc4ccccc4)n3)cc2)CC1c1cccc([N+](=O)[O-])c1 (stereo not given),84.5%
8,O=C(CSc1oc(-c2ccccc2)nc1S(=O)(=O)c1ccccc1)Nc1ccc(F)cc1,73.3%
9,COc1ccc(/C=C/C(=O)c2cccc(OCCCCOc3cccc(C(=O)/C=C/c4ccc(OC)c(OC)c4)c3)c2)cc1OC,62.8%
10,CCCNc1nc2ccccc2c2c1S(=O)(=O)c1ccc(Cl)cc1C2=O,4.02% (active)
11,CN(C)c1ccc(C(=O)OCCCCCCl)cc1,86.1%
12,CNc1nnc2n(-c3ccccc3)c(=O)c3cnn(-c4ccccc4)c3n12,72.2%
13,CSc1nc(N)c(NS(=O)(=O)c2ccc(C(C)=O)cc2)c(=O)[nH]1,112%
14,COc1cc2nc3cc([N+](=O)[O-])ccc3c(NCCNCC(C)O)c2cc1OC (stereo not given),-0.334% (active)
15,CCCCCOC(=O)c1c(C)[nH]c(/C=C2\N=C(c3ccc[nH]3)C=C2OC)c1C,9.58% (active)
16,COc1ccc(-c2cc(-c3cccnc3)nc3sc4c(=O)[nH]c(-c5ccc(Cl)cc5)nc4c23)cc1OC,37.6%
17,CCCCn1c(=O)[nH]c(N)c([C@@H]2c3c([nH]c(=O)n(CCCC)c3=O)Oc3ccc4ccccc4c32)c1=O,-8.45% (active)
18,N#Cc1c(-c2ccccc2)[nH]c2ncc(-c3ccccc3)n2c1=O,101%
19,O=C(Nc1nc2cc(C(=O)N3CCN(C(c4ccccc4)c4ccccc4)CC3)ccc2o1)c1ccc(NC2CCCCC2)c([N+](=O)[O-])c1,47.9%
20,COc1ccccc1CNc1c2ccccc2nc2ccccc12,20.7%

row,Compound,growth
1,COc1cccc(/C=C2\COc3ccc(O)c(O)c3C2=O)c1,2.08% (active)
2,Cc1cc(=O)n(C(=O)Nc2ccccc2Cl)c2cc(O)ccc12,110%
3,Nc1ncnc2c1C(c1ccccc1)c1ccc3ccccc3c1O2 (stereo not given),68.4%
4,O=C1/C(=C/c2ccccc2O)CC/C1=C\c1ccccc1O,6.67% (active)
5,O=C(C[C@]1(O)C(=O)Nc2ccccc21)c1cccc(C(F)(F)F)c1,96%
6,CC(C)=CC(=O)OCC(=O)O[C@@H]1C[C@]2(C(C)C)O[C@@]1(C)[C@@H]1CC[C@@H](C)[C@H]1[C@@H]2OC(=O)/C=C/c1ccccc1,79.1%
7,NC(=O)c1ccc(-c2c3ccccc3cc3c2ccc2ccccc23)cc1,40.5%
8,COC(=O)C1Cc2ccccc2CN1C(=O)c1ccc2c(c1)Cc1ccccc1-2 (stereo not given),21.9% [50 µM]
9,S=c1sc2c(Cl)nc(-c3cccnc3)nc2n1-c1ccccc1,-41.5% (active)
10,O=C(Nc1ccc(OS(=O)(=O)c2ccc(F)cc2)cc1)C1CCCCCC1,77.4%
11,COc1cc2oc(-c3cccc(NC(=O)c4ccccc4)c3)cc(=O)c2c(OC)c1OC,40.7%
12,Cc1ccc2c(c1)=C/C(=C\c1cc(-c3ccccc3)oc1O)C(=O)N=2,90.6%
13,c1ccc2cc(C[n+]3ccn(CCCCCCCCCCn4cc[n+](Cc5ccc6ccccc6c5)c4)c3)ccc2c1,-43.6% (active)
14,CC(=O)Oc1ccc(/C(=C(\C)c2ccc(Cl)cc2)c2ccc(OCCN3CCCCC3)cc2)cc1,-8.3% (active)
15,Cc1ccc(CNc2ccc3nc(CCC4CCCCC4)[nH]c3c2)cc1,19.5%
16,CC(C)(C)CC(C)(C)NC(=O)Nc1ncccc1OCc1ccccc1,89.1%
17,CC(=O)O[C@@H]1C[C@]2(C(C)C)O[C@@]1(C)[C@@H]1CCC(C)=C1[C@@H]2OC(=O)/C=C/c1ccccc1,83.8%
18,O=C(COc1ccc(-c2nc3cc(Cl)c(Cl)cc3[nH]2)cc1)N=Nc1c(O)[nH]c2ccc(Cl)cc12,47%
19,CCCCNC(=O)CC1=C(C)/C(=C/c2[nH]c(-c3ccc[nH]3)cc2OC)N=C1C,7.6% (active)
20,CCCc1c(OC(=O)c2ccccc2)nc2[nH]c(=O)sc2c1C,104%
